We go through 15 compounds from PubChem BioAssay (NCI).

About 83,000 compounds went through this panel and 20% of them were active in at least one assay; those are over-represented in the sample as a whole.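 Values shown are percent growth following 48 h exposure of cells in 96-well plates to a single concentration of compound; below 10 was considered active.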 A number with no mark means an inactive call. Calls of active or inactive are those of the source.

Among the test systems are SK-MEL-2 melanoma; EKVX NSCLC; SN12C renal; UO-31 renal; TK-10 renal; ACHN renal; CAKI-1 renal; A498 renal; CCRF-CEM leukemia.
Common to all, as to experiment: NCI-60 one-dose screen, 48 h (100 = growth as untreated, 0 = no growth, -100 = all killed)
What all share (conditions): 10 µM unless noted

For `CN1CCN(c2ccc3c(c2)nc(NNC(=O)c2ncccn2)c2cccn23)CC1`, the growth in the assay with SK-MEL-2 melanoma is -7.45% (active); with EKVX NSCLC, -73.2% (active); in the assay on SN12C renal it was 6.25% (active); in the assay with UO-31 renal it was 1.76% (active); in the assay with TK-10 renal it was -87.5% (active); in the assay with ACHN renal, -83.7% (active). Moreover, the growth is -80.9% (active) with CAKI-1 renal, -95% (active) with A498 renal and 7.34% (active) in the assay on CCRF-CEM leukemia.
Take `CC(=O)N1CCN(Cc2ccc3c(NNC(=O)c4cnccn4)nc4cc(F)ccc4n23)CC1`: the growth is 43.5% in the assay with SK-MEL-2 melanoma; 16.2% with EKVX NSCLC; 21.4% in the assay with SN12C renal; 10.6% with UO-31 renal; 30.3% with TK-10 renal; 11% in the assay on ACHN renal. The growth with CAKI-1 renal is 13.1%; in the assay on A498 renal, 50.2%; with CCRF-CEM leukemia it was 9.27% (active).
On to `CN1CCN(c2ccc(C(=O)/C=C/c3ccc(Br)cc3)cc2)CC1`, for which the growth in the assay on SK-MEL-2 melanoma was 85.4%; with EKVX NSCLC, 51.8%; in the assay with SN12C renal, 13.9%; with UO-31 renal, 18.8%; with TK-10 renal, 38.4%; with ACHN renal it was 30.8%. The values for the growth in the assay with CAKI-1 renal, with A498 renal and in the assay with CCRF-CEM leukemia were 30.8%, 96% and 18.2%, respectively.
In the case of `Cc1cnc(C(=O)NNc2nc3cc(F)ccc3n3c(C(=O)N4CC5CC(C4)N5)ccc23)cn1`, the growth with SK-MEL-2 melanoma is 53%; in the assay with EKVX NSCLC it was 23.1%; in the assay on SN12C renal, 32.1%; with UO-31 renal, 23.3%; with TK-10 renal, 41.2%; in the assay with ACHN renal, 15.6%. Further, the growth with CAKI-1 renal was 23.1%; in the assay with A498 renal it was 88.6%; with CCRF-CEM leukemia, 17%.
Regarding `COc1ccc(C(=O)/C=C/c2cccc(Br)c2)cc1S(N)(=O)=O`, the growth with SK-MEL-2 melanoma was -26% (active); with EKVX NSCLC it was -68.4% (active); with SN12C renal, -79.2% (active); in the assay with UO-31 renal, -91.8% (active); in the assay with TK-10 renal, -91.8% (active); with ACHN renal, -95.2% (active). The growth is -79.9% (active) in the assay on CAKI-1 renal and 93.3% in the assay on A498 renal.
With `O=C(NNc1nc2cc(C(F)(F)F)ccc2n2cccc12)c1cnccn1`, the growth in the assay with SK-MEL-2 melanoma was -73.1% (active); with EKVX NSCLC, -83.2% (active); in the assay on SN12C renal it was -59.9% (active); with UO-31 renal, -64.6% (active); in the assay with TK-10 renal, -91.8% (active); in the assay on ACHN renal, -97.5% (active). Also, the figures for the growth in the assay on CAKI-1 renal, with A498 renal and in the assay on CCRF-CEM leukemia were -87.6% (active), -92.7% (active) and 6.27% (active), respectively.
Consider `C/C(=N\Nc1ccc(S(N)(=O)=O)cc1)c1ccc(N=Nc2c(Nc3ccccc3)[nH][nH]c2=O)cc1`, for which the growth in the assay with SK-MEL-2 melanoma was -51.9% (active); with EKVX NSCLC it was 62.5%; with SN12C renal, -12.9% (active); with UO-31 renal it was 86.1%; with TK-10 renal it was 71.9%; in the assay with ACHN renal, 42.4%. The growth was 77.1% in the assay with CAKI-1 renal, 35.2% in the assay with A498 renal and 3.59% (active) in the assay with CCRF-CEM leukemia.
Turning to `COc1ccc(C(=O)Nc2n[nH]c(Nc3ccccc3)c2C#N)cc1`, the growth in the assay on SK-MEL-2 melanoma is 110%; in the assay on EKVX NSCLC, 90.1%; in the assay on SN12C renal, 110%; in the assay with UO-31 renal, 90.7%; with TK-10 renal, 99.9%; in the assay with ACHN renal it was 99.3%. Moreover, the results for the growth with CAKI-1 renal, with A498 renal and in the assay with CCRF-CEM leukemia were 103%, 108% and 114%, respectively.
`COc1ccc(C(=O)/C=C/c2cccc(Cl)c2)cc1S(N)(=O)=O`: the growth in the assay on SK-MEL-2 melanoma is 80.9%; with EKVX NSCLC it was -73.5% (active); in the assay with SN12C renal, -25.3% (active); with UO-31 renal, -67.6% (active); in the assay on TK-10 renal, -86.1% (active); with ACHN renal, -89.3% (active). In addition, the growth was -9.94% (active) with CAKI-1 renal, 111% with A498 renal and 6.96% (active) in the assay with CCRF-CEM leukemia.
Regarding `O=C(Cn1c(/C=C/c2cccc([N+](=O)[O-])c2)nc2ccccc2c1=O)Nc1ccccc1`, the growth in the assay with SK-MEL-2 melanoma is 87.7%; in the assay with EKVX NSCLC, 79.6%; with SN12C renal it was 74.5%; in the assay on UO-31 renal, 77.4%; in the assay with TK-10 renal, 109%; with ACHN renal it was 43.9%. For the same compound, the growth in the assay on CAKI-1 renal is 80.2%; with A498 renal, 94.7%; with CCRF-CEM leukemia, 91.5%.
With `O=C(NNc1nc2cc(F)ccc2n2c(CN3CC4CNCC4C3)ccc12)c1ccncn1` (centres undefined), the growth with SK-MEL-2 melanoma is 42.7%; in the assay on EKVX NSCLC it was 12.7%; in the assay with SN12C renal, 7.46% (active); in the assay on UO-31 renal, 15.6%; with TK-10 renal, 29.9%; in the assay on ACHN renal, 8.07% (active). The growth in the assay with CAKI-1 renal is 12.1%; in the assay on A498 renal, 59%; with CCRF-CEM leukemia, 12.7%.
On to `O=C(NNc1nc2cc(F)ccc2n2c(CN3CCCCC3)ccc12)c1cnccn1`, for which the growth in the assay with SK-MEL-2 melanoma was -67.2% (active); with EKVX NSCLC, -78.2% (active); in the assay on SN12C renal, 1.01% (active); with UO-31 renal, -72.2% (active); with TK-10 renal, -92.7% (active); with ACHN renal, -98.3% (active). Moreover, the growth was -79.5% (active) with CAKI-1 renal, -87.9% (active) in the assay on A498 renal and -16.2% (active) in the assay with CCRF-CEM leukemia.
Consider `O=C1Nc2ccc([N+](=O)[O-])cc2C1=Nc1ccccc1`, for which the growth is 104% in the assay on SK-MEL-2 melanoma; 95.9% in the assay on EKVX NSCLC; 89.3% in the assay on SN12C renal; 69.4% in the assay on UO-31 renal; 111% in the assay on TK-10 renal; 78.2% in the assay on ACHN renal. For the same compound, the growth is 77.2% in the assay with CAKI-1 renal, 116% with A498 renal and 103% in the assay on CCRF-CEM leukemia.
On to `C[C@H]1CN(C(=O)c2ccc3c(NNC(=O)c4ccncn4)nc4cc(F)c(F)cc4n23)CCN1`, for which the growth is 53.4% in the assay on SK-MEL-2 melanoma; 15.7% in the assay on EKVX NSCLC; 24.1% with SN12C renal; 13.6% in the assay on UO-31 renal; 36.8% in the assay on TK-10 renal; 8.98% (active) in the assay on ACHN renal. Also, the results for the growth in the assay on CAKI-1 renal, in the assay on A498 renal and in the assay with CCRF-CEM leukemia were 15.2%, 50.3% and 10.9%, respectively.
For `O=C(NNc1nc2cc(F)ccc2n2c(C(=O)N3CCN(C4CC4)CC3)ccc12)c1ncccn1`, the growth was 57% in the assay with SK-MEL-2 melanoma; 22.8% in the assay on EKVX NSCLC; 27% with SN12C renal; 14.8% in the assay on UO-31 renal; 30.2% in the assay with TK-10 renal; 12.2% in the assay on ACHN renal. In addition, the growth in the assay on CAKI-1 renal was 17.7%; in the assay on A498 renal, 75.9%; with CCRF-CEM leukemia, 13.4%.
